Rows were chosen to be rich in hits. Some 2.8% of all compounds tested hit in one or more screens of this group.
PAFAH2 inh = inhibitors of human PAFAH2; Q99487; recombinant PAFAH2, FP-rhodamine activity probe, fluorescence polarization; inhibition, % at 3.39 µM; 0.99% of 340,000 active; AID 492956;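 active = inhibition above the mean over all tested compounds plus 3 SD, cut at about 30% in these data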;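 note: inhibitors block probe labeling of enzyme so polarization drops; 0% = enzyme with DMSO and 100% = wells lacking PAFAH2 protein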
PAFAH1B2 inh = PAFAH1B2 (human) inhibition. recombinant PAFAH1B2, FP-rhodamine activity probe, fluorescence polarization. inhibition, % at 3.39 µM. 1.2% of 340,000 active. AID 492953;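 active = inhibition above the mean of all tested compounds plus 3 SD, cut at about 24% in these data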;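 note: 0% = enzyme with DMSO and 100% = wells lacking PAFAH1B2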
Target sequence (P68402 whole entry, looked up): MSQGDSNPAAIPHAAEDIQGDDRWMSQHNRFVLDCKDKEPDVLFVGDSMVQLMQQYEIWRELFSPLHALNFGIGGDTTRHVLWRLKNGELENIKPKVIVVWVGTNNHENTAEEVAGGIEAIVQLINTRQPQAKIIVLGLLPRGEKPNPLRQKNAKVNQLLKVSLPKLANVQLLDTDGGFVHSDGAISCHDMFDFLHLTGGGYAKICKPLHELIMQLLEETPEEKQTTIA
PAFAH1B3 FP inh = blocks human PAF acetylhydrolase 1B catalytic subunit 3; 0.28% of 340,000 active; AID 492972; Q15102; recombinant PAFAH1B3, FP-rhodamine probe, fluorescence polarization; inhibition, % at 3.39 µM;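 active = inhibition above the screen-wide average of all tested compounds plus 3 SD, cut at about 25% in these data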;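 note: 0% = enzyme with DMSO only and 100% = wells lacking PAFAH1B3 protein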
pPAFAH inh = inhibitors of human plasma PAF acetylhydrolase (pPAFAH); AID 463082; inhibition, % at 3.39 µM; Q13093; 1.5% of 330,000 active; recombinant pPAFAH, FP-rhodamine probe fluorescence polarization;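 active = inhibition above the mean inhibition across the screen plus 3 SD, cut at about 25% in these data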;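 note: inhibitors block binding of the rhodamine activity-based probe so polarization drops; 0% = enzyme with DMSO and 100% = wells lacking pPAFAH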
Fam108B counter = counter-screen for RBBP9 inhibitors: inhibitors of mouse Fam108B. recombinant Fam108B, FP-Rh probe fluorescence polarization. inhibition, % at 9.51 µM. 0.33% of 300,000 active. AID 1947;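 active = inhibition above the screen mean inhibition plus 3 SD, computed separately per campaign, cut at about 18% in these data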;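 note: inhibitors lower polarization as less probe binds the enzyme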
PME-1 primary = PME-1 (human) inhibition. recombinant PME-1, FP-Rh probe fluorescence polarization. inhibition, % at 5.9 µM. 0.53% of 320,000 active. AID 2130;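 active = inhibition above the campaign mean of all compounds plus 3 SD, cut at about 26% in these data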;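 note: competitive labeling of PME-1 active site by serine hydrolase directed probe; 0% = PME-1 with DMSO and 100% = wells lacking PME-1 enzyme; inhibitors block probe labeling so polarization falls and inhibition rises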
Target sequence (Q9Y570 whole entry, looked up): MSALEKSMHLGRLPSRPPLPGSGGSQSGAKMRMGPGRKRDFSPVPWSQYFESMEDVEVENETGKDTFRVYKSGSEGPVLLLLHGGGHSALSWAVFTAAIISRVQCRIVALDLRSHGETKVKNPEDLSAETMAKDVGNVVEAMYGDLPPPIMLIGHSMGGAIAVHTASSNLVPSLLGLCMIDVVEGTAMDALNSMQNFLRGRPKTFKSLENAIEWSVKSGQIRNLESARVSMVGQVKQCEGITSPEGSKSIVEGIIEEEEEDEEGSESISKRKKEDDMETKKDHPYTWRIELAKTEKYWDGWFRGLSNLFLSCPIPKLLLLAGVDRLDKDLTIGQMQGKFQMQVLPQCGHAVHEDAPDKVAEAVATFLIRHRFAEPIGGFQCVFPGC
PAFAH1B3 confirm = PAFAH1B3 (human) inhibition, confirmed | shares compounds with PAFAH1B3 FP inh | 30% of 390 active | inhibition, % at 3.39 µM | recombinant PAFAH1B3, FP-Rh activity-based probe, fluorescence polarization;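 active = average inhibition over triplicate runs above the hit cutoff set in the earlier primary screen, cut at about 25% in these data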;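 note: 0% = enzyme with DMSO and 100% = wells lacking PAFAH1B3 protein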
* = called active by the depositor; x = no result given.

SMILES	PAFAH2 inh	PAFAH1B2 inh	PAFAH1B3 FP inh	pPAFAH inh	Fam108B counter	PME-1 primary	PAFAH1B3 confirm
CC(=O)c1c(C)oc2c1C(=O)c1ccccc1C2=O	3.6	6.9	27.6*	0.4	2.1	-11.6	20.9
COc1ccc(-c2cc(C(F)(F)F)nc(SCc3cccc(C(=O)O)c3)n2)cc1	-3.0	0.1	-3.9	7.6	4.9	-4.2	x
O=C1C=C(Nc2ccccc2)c2ccccc2C1=O	6.8	8.8	61.5*	x	x	x	30.2*
C[C@H](CO)N1C[C@H](C)[C@H](CN(C)S(=O)(=O)c2cccs2)Oc2ccc(NC(=O)Nc3ccc4c(c3)OCO4)cc2CC1=O	17.5	17.8	27.7*	10.7	x	x	11.6
CCCN1CCCc2cc(CN)ccc21	9.8	1.1	29.8*	20.8	10.9	7.0	15.7
CCCc1ccc2oc(C(=O)N3CCCC3)c(C)c2c1	8.8	6.5	7.1	13.6	1.3	-4.5	x
COc1cc(C2Nc3cccc4cccc(c34)N2)cc(OC)c1O	22.6	13.3	34.8*	6.5	40.5*	48.4*	10.8
COc1ccc(C(CNC(=O)CCNC(=O)c2ccccc2OC)N2CCCC2)cc1 (centres undefined)	7.8	-1.3	-1.1	-0.8	-0.1	1.7	x
CCn1c2ccccc2c2cc(NC(=O)N3CCOCC3)ccc21	2.5	0.5	6.6	-2.1	3.3	-5.0	x
C=CCn1c(NC(=O)c2ccc(Br)o2)c(S(=O)(=O)c2ccccc2)c2nc3ccccc3nc21	25.4	17.5	52.9*	6.0	0.0	8.7	5.5
CNC(=O)c1[nH]nc2c1CCc1cc(OC)ccc1-2	28.6	15.2	28.2*	-0.2	1.5	1.0	8.8
Cc1ccc(S(=O)(=O)/N=C2\C(=O)c3ccccc3C([O-])=C2n2cc[n+](CCC(C)C)c2)cc1	5.2	6.7	25.6*	9.6	2.9	2.1	22.2
Cc1cc(C)nc(N2CCC(C(=O)Nc3ccc(Oc4ccccc4)cc3)CC2)n1	5.1	2.3	108.4*	-2.3	5.8	6.8	9.7
CCc1cc[n+](C2=C([O-])c3ccccc3C(=O)/C2=N\S(=O)(=O)c2cccs2)cc1	23.1	2.2	40.6*	19.4	9.6	7.0	30.9*
CN(CC(=O)Nc1ccc(C#N)cc1)Cc1ccc(Cl)cc1Cl	4.5	7.3	4.3	2.7	-3.4	14.4	x
CCOC(=O)N1CCN(C(=O)c2cn(C)c3ccc(S(=O)(=O)N4CCOCC4)cc3c2=O)CC1	-3.5	4.7	5.4	0.5	-1.8	0.3	x
CCCC[n+]1ccn(C2=C([O-])c3ccccc3C(=O)/C2=N\S(=O)(=O)c2ccc(Br)cc2)c1	1.2	7.3	17.9	2.7	3.1	5.2	x
COc1ccccc1NS(=O)(=O)c1cccc(C(=O)NCC(c2ccc(F)cc2)N2CCOCC2)c1 (centres undefined)	-1.8	2.2	32.5*	5.9	2.6	12.9	8.6
CCc1nnc(NC(=O)c2sc3nc4cc(C)ccc4cc3c2N)s1	12.1	18.6	27.3*	3.2	8.8	32.0*	20.1
CCc1ccc(NC2=CC(=O)C(=O)c3ccccc32)cc1	17.9	8.9	58.6*	x	x	x	37.1*
Cn1cccc1C(=O)OCC(=O)NCc1ccc2c(c1)OCO2	0.3	-0.6	4.7	14.2	x	4.3	x
O=C(O)c1cc(NN=C2c3ccccc3-c3ccccc32)ccc1Cl	23.5	9.4	47.7*	5.2	7.3	35.3*	37.2*
COc1ccc(NS(=O)(=O)c2cccc(C(=O)N3CCN(Cc4cc(OC)ccc4OC)CC3)c2)cc1	-2.1	2.8	0.9	20.1	-4.3	4.9	x
CN(O)/C=c1/ccc2c(n1)C(=O)C=CC=2	11.3	7.9	35.0*	6.9	1.2	2.2	44.9*
COc1ccc(/C=N/NC(=O)c2cc(O)c(O)c(O)c2)cc1Cn1cc([N+](=O)[O-])cn1	15.1	6.6	39.4*	x	x	x	8.1
SMILES	PAFAH2 inh	PAFAH1B2 inh	PAFAH1B3 FP inh	pPAFAH inh	Fam108B counter	PME-1 primary	PAFAH1B3 confirm
COc1ccccc1CNC(=O)CN1CCN(c2ccc(C(C)=O)cc2)CC1	12.1	-4.8	-8.1	5.3	-1.3	2.6	x
CC(C)c1[nH]nc2c1C(C1C=CCCC1)C(C#N)=C(N)O2 (centres undefined)	5.5	17.5	1.8	-2.0	2.4	-0.5	x
C=CCn1c(O)c(N=Nc2ccccc2O)c2ccccc21	4.2	13.4	26.2*	14.0	x	33.6*	12.6
CN(CC(=O)Nc1ccccc1Cl)CC(=O)Nc1ccccc1[N+](=O)[O-]	-7.8	0.5	1.4	3.3	-1.1	10.7	x
O=C(NS(=O)(=O)N1CCOCC1)C1=C(N2CCCC2)COC1=O	-3.0	4.8	-6.6	0.2	x	x	x
O=C1ON=C(c2ccccc2)/C1=C/c1ccc(O)c(O)c1	10.1	8.1	29.3*	7.3	-2.8	-8.7	46.6*
COc1ccccc1N(/N=C1\Sc2ccccc2C1=O)C(C)=O	4.4	9.6	51.0*	11.0	6.0	0.4	53.7*
COc1cc(NS(=O)(=O)c2ccc(NC(=S)NC(=O)/C=C/c3ccco3)cc2)ncn1	26.6	9.4	29.5*	x	x	x	16.8
COCCCNC(=O)c1ccc(CS(=O)(=O)c2ccc(Br)cc2)o1	10.1	-3.8	29.2*	-4.5	0.2	8.8	8.3
CC(=O)Nc1ccc(N=Cc2c(O)c3ccccc3oc2=O)cc1	-4.9	3.6	-9.6	x	x	x	x
Cc1ccc(-n2c(C)cc(C(=O)NS(=O)(=O)c3ccc(C)cc3)c2C)cc1	1.7	8.9	52.5*	9.9	-2.4	0.8	35.9*
COC(=O)c1ccccc1NC(=O)COC(=O)/C=C/c1ccco1	6.5	0.1	-3.0	4.8	-5.1	-2.4	x
CCc1cccc2c(N=O)c(O)[nH]c12	10.7	11.9	28.1*	10.3	4.7	22.9	24.0
COc1cc(C(Nc2ccc(S(=O)(=O)NCC3CCCO3)cc2)C(=O)NC(C)(C)C)cc(OC)c1OC (centres undefined)	1.1	3.5	2.4	-2.0	0.2	-0.1	x
CCOC(=O)/C(C#N)=C\c1cc(OC)c(OC)cc1[N+](=O)[O-]	2.4	-0.2	1.5	6.0	3.0	5.3	x
CC(C)CN1CC(C)C(=O)NC1=S (centres undefined)	1.5	7.5	8.5	x	x	x	x
FC(F)(F)C1=Nc2cccc3cccc(c23)N1	-2.0	18.8	35.3*	x	x	x	40.2*
O=C(CSc1nc2ccccc2o1)NC(=O)NCc1ccccc1	-2.9	-25.6	6.8	-1.3	-6.9	-5.0	x
O=C(O)c1cc(-c2ccc(/C=C3\NC(=O)N(c4ccccc4)C3=O)o2)ccc1Cl	17.9	3.4	4.8	15.8	5.1	-15.1	x
NC(CSC1(c2ccc(Cl)cc2)c2ccccc2-c2ccccc21)C(=O)O (centres undefined)	-2.7	0.2	0.3	x	x	x	x
COc1cc(=O)n(C)c2ccccc12	6.1	0.8	6.4	-3.0	-0.8	-2.7	x
Cc1nc(S/C(=C\c2ccc(-c3ccc(C(=O)O)c(Cl)c3)o2)C(=O)O)n[nH]1	29.1	14.7	41.7*	x	x	x	27.0*
O=c1[nH]c(Nc2ccc(F)cc2)cc2ccccc12	6.0	10.3	56.3*	11.2	11.0	11.4	20.0

High-throughput results deposited in PubChem BioAssay by The Scripps Research Institute Molecular Screening Center.
